Source: the supplement of paper PMC8728848
About 410 targets per protein were measured; listed, in parts, are those with the strongest signals and a random draw of the rest.

Key:
Assay in all cases: glycan array binding signal (z-score within array); higher = stronger binding
Conditions in all cases: glycan notation: IUPAC condensed, linker removed; mutation: H213R,G256S
[1] = biological target: Fuc(a1-2)Gal
Outline: (§1)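 Columns mapping to the same glycan were averaged after glycan names were converted to IUPAC-condensed notation. The data come from 3228 arrays in the Consortium for Functional Glycomics database, limited to those with an available protein sequence. Binding is reported as a within-array Z-score averaged across arrays of one protein sequence and across linkers.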

[2] = biological target: Fuc(a1-2)Gal(b1-3)GalNAc
Outline: as §1

[3] = biological target: Fuc(a1-2)Gal(b1-4)Glc6S
Outline: as §1

[4] = biological target: Fuc(a1-2)Gal(b1-4)[Fuc(a1-3)]GlcNAc(b1-3)Gal(b1-4)[Fuc(a1-3)]GlcNAc(b1-3)Gal(b1-4)[Fuc(a1-3)]GlcNAc
Outline: as §1

[5] = biological target: Fuc(a1-2)[GalNAc(a1-3)]Gal(b1-4)[Fuc(a1-3)]GlcNAc
Outline: as §1

[6] = biological target: Fuc(a1-3)GlcNAc
Outline: as §1

[7] = biological target: Fuc(a1-3)[Gal(b1-4)]GlcNAc(b1-4)Gal(b1-4)[Fuc(a1-3)]GlcNAc
Outline: as §1

[8] = biological target: Gal(a1-4)Gal(b1-4)Glc
Outline: as §1

[9] = biological target: Gal(a1-4)GlcNAc
Outline: as §1

[10] = biological target: Gal3S(b1-3)GalNAc
Outline: as §1

[11] = biological target: Gal3S(b1-4)[Fuc(a1-3)]Glc
Outline: as §1

[12] = biological target: Gal3S6S(b1-4)GlcNAc6S
Outline: as §1

[13] = biological target: Gal6S(b1-4)Glc6S
Outline: as §1

[14] = biological target: Glc(b1-6)Glc
Outline: as §1

[15] = biological target: Kdn(a2-3)Gal(b1-4)GlcNAc
Outline: as §1

[16] = biological target: Man(a1-2)Man(a1-3)[Man(a1-2)Man(a1-6)]Man(a1-6)[Man(a1-2)Man(a1-2)Man(a1-3)]Man(b1-4)GlcNAc(b1-4)GlcNAc
Outline: as §1

[17] = biological target: Neu5Ac(a2-3)Gal(b1-3)GalNAc
Outline: as §1

[18] = biological target: Neu5Ac(a2-3)Gal(b1-3)[Neu5Ac(a2-3)Gal(b1-4)]GlcNAc
Outline: as §1

[19] = biological target: Neu5Ac(a2-3)Gal(b1-4)[Fuc(a1-3)]GlcNAc(b1-3)Gal(b1-4)GlcNAc
Outline: as §1

[20] = biological target: Neu5Ac(a2-6)Gal(b1-4)GlcNAc6S
Outline: as §1

[21] = biological target: Neu5Gc(a2-3)Gal(b1-4)GlcNAc
Outline: as §1

B1: CD23 (Homo sapiens) (protein)
chain: MELQVSSGFVCNTCPEKWINFQRKCYYFGKGTKQWVHARYACDDMEGQLVSIHSPEEQDFLTKRASHTGSWIGLRNLDLKGEFIWVDGSHVDYSNWAPGEPTSRSQSEDCVMMRGSGRWNDAFCDRKLGAWVCDRLATCTPPASEGSAESMGPDSRPDPDGRLPTPSAPLHS
glycan array binding signal (z-score) [1]: 0.42 | glycan array binding signal (z-score) [2]: 0.764 | glycan array binding signal (z-score) [3]: 0.623 | glycan array binding signal (z-score) [4]: 1.02 | glycan array binding signal (z-score) [5]: -0.361 | glycan array binding signal (z-score) [6]: -0.166 | glycan array binding signal (z-score) [7]: 0.007 | glycan array binding signal (z-score) [8]: -0.15 | glycan array binding signal (z-score) [9]: 0.434 | glycan array binding signal (z-score) [10]: -0.308 | glycan array binding signal (z-score) [11]: -0.106 | glycan array binding signal (z-score) [12]: 1.06 | glycan array binding signal (z-score) [13]: 0.798 | glycan array binding signal (z-score) [14]: -0.561 | glycan array binding signal (z-score) [15]: -0.386 | glycan array binding signal (z-score) [16]: 0.376 | glycan array binding signal (z-score) [17]: -0.283 | glycan array binding signal (z-score) [18]: -0.301 | glycan array binding signal (z-score) [19]: 0.869 | glycan array binding signal (z-score) [20]: -0.002 | glycan array binding signal (z-score) [21]: 0.062
